Measurements: PMC4336329 (PLoS ONE, 2015)
The campaign covered roughly 310,000 compounds. About 14,000 (4.5%) showed an effect of 50% or more. Effects have a minus sign here. For the sample, strong results were picked, then their nearest neighbours and some compounds at random.

Biological target: human ether-à-go-go-related gene (hERG) potassium channel (human, UniProt Q12809)
Test: primary screen, population patch clamp on CHO cells stably expressing hERG; higher = less effect of the substance
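Note: peak tail current of the secondary pulse compared with the same well before compound.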

Chain of human ether-à-go-go-related gene (hERG) potassium channel (Q12809 whole entry, looked up): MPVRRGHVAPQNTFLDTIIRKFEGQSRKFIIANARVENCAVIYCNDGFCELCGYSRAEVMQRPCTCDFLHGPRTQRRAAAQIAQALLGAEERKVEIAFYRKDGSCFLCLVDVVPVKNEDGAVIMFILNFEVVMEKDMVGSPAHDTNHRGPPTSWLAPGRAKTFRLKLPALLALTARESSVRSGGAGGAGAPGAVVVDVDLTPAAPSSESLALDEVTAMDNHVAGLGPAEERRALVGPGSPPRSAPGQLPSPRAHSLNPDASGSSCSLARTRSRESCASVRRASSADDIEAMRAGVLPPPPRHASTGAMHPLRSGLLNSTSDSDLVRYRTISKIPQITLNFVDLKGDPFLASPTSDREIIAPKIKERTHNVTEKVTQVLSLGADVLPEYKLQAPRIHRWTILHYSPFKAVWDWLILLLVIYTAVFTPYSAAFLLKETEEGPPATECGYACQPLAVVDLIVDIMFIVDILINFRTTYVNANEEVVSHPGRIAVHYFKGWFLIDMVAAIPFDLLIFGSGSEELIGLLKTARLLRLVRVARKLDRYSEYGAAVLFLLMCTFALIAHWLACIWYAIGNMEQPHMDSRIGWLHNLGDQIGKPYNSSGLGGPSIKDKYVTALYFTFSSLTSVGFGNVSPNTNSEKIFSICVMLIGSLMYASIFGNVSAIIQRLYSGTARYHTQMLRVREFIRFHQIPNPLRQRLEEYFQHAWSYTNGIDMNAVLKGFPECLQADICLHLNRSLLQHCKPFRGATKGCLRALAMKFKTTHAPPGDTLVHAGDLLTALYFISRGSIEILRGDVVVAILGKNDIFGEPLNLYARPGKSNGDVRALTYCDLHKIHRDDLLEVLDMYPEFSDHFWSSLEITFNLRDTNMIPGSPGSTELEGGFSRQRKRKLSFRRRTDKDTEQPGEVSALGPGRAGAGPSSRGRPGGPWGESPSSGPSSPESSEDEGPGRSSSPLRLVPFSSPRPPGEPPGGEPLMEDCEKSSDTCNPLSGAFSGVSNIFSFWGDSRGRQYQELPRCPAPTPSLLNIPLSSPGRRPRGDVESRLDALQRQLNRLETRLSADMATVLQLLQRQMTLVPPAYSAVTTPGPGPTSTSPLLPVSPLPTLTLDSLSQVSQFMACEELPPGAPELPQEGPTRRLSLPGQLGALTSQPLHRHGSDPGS

Row | SMILES | hERG current change (%, negative = inhibition) at 10uM
1 | O=C(/C=C/c1ccccc1)N1CCN(c2ccccn2)CC1 | -42.8%
2 | CCOC(=O)c1sc2ncnc(OC)c2c1C | 13.3%
3 | CN(C)CCCN(C(=O)c1nc2ccccc2s1)c1nc2ccc(F)cc2s1.Cl | 4.17%
4 | COc1ccc(-c2cc(C(=O)N(C)CCc3ccc(OC)c(OC)c3)c3ccccc3n2)cc1 | -29.4%
5 | Cc1cccc2cc(CN(CCN3CCOCC3)C(=O)Nc3ccccc3F)c(=O)[nH]c12 | -20.6%
6 | COc1cccc(N2CCN(C(=O)CC(C)(C)CC3=NS(=O)(=O)c4ccccc4N3)CC2)c1 | -6.09%
7 | O=C(Nc1ccccc1C(F)(F)F)N1CCCCCC1 | 8.71%
8 | CCOc1ccc2nc(/N=C/c3nc(-c4ccccc4)oc3O)sc2c1 | 4.73%
9 | O=C(c1cc(COc2cccc(C(F)(F)F)c2)on1)N1CCc2ccccc2C1 | 10.4%
10 | S=c1[nH]nc(CSCc2ccccc2Cl)n1-c1ccccc1 | 0.868%
11 | CCN1CCN(C(=O)c2ccc3c(c2)N(Cc2ccc(F)cc2)C(=O)c2ccccc2S3=O)CC1 (centres unmarked) | -9.09%
12 | CCN(CC)S(=O)(=O)c1ccc(C(C)NC(=O)C2CCCN2C(=O)c2cccs2)cc1 (centres unmarked) | -15.5%
13 | Cc1ccc(S(=O)(=O)N(C)C)cc1NC(=O)c1ccc(OC(F)(F)F)cc1 | -51.3%
14 | CN1CCN(C(CNS(=O)(=O)c2ccc(Br)cc2)c2ccc3c(c2)OCO3)CC1 (centres unmarked) | -79.8%
15 | COC(=O)c1ccccc1S(=O)(=O)N1CCC(C(=O)N2CCC2)CC1 | 3.96%
16 | COCc1cc(C)n(CC(=O)NCC2CCCO2)c(=O)c1C#N (centres unmarked) | 12%
17 | CCOC(=O)C1(CCc2ccccc2)CCN(Cc2c(O)cccc2OC)CC1 | -95.1%
18 | Cn1c(SCc2cccnc2)nc2c(c1=O)SCC2 | 7.48%
19 | COc1ccccc1N1CCN(C(=O)CSc2nc3ccccc3c(=O)n2CC2CCCO2)CC1 (centres unmarked) | -67.6%
20 | O=C(/C=C/c1ccc(F)cc1)NCCNC(=O)/C=C/c1ccc(F)cc1 | 35.7%
21 | Cc1nn(-c2ccccc2)c(C)c1/C=N/NC(=O)c1cc(C(C)(C)C)[nH]n1 | -9.72%
22 | COc1ccc(-n2c(=O)c(CCC(=O)N(C)Cc3ccccc3C)nc3ccccc32)cc1 | -50.4%
23 | O=C(O)c1ccc2c3c(cccc13)C(=O)N(c1cccc3ccccc13)C2=O | 34.3%
24 | CCn1c(SCc2ccc(Cl)c(Cl)c2)nnc1C(C)NC(=O)c1ccc(OC)cc1 (centres unmarked) | 10%

Row | SMILES | hERG current change (%, negative = inhibition) at 10uM
25 | Cc1cccc(NC(=O)N2CCN(Cc3ccccc3)CC2)c1 | 8.14%
26 | CCC(=O)OC1(Cc2ccc(CC)cc2)CC(C)N(C)CC1C.Cl (centres unmarked) | -59.4%
27 | COc1ccc(C)cc1-n1nnnc1SCc1csc(C)n1 | -16.2%
28 | O=C(CN1CCN(c2ccccn2)CC1)NCc1cccs1 | -26.2%
29 | O=C(C1=C[C@@H](c2coc3ccccc3c2=O)C[C@@H](OCc2ccc(CO)cc2)O1)N1CCCCCCC1 | -66.5%
30 | CN(C)c1ccc(/C=C(\NC(=O)c2ccccc2)C(=O)NCc2ccncc2)cc1 | -12.8%
31 | CCCNC(=O)N1CCC(C(=O)c2cccc(F)c2)CC1 | -10.9%
32 | COc1ccc(CCNC(=O)C2CCCN2C(=O)Nc2cccc(C(C)=O)c2)cc1OC (centres unmarked) | -3.26%
33 | CC1=CCC2C(=O)N(c3ccc(C)cc3)C(=O)C2C1 (centres unmarked) | -4.42%
34 | COc1ccc(N2CC(C(=O)Nc3nc4ccccc4s3)CC2=O)cc1 (centres unmarked) | -48.9%
35 | CCOC(=O)COn1c(=O)c(-c2ccc(OC)cc2)[n+]([O-])c2ccccc21 | -1.13%
36 | Nn1c(SC/C=C/c2ccccc2)nnc1-c1ccncc1 | -8.06%
37 | CCOC(=O)C1(CCOc2ccccc2)CCN(Cc2ccc(-n3cccn3)cc2)CC1 | -84.1%
38 | COc1ccc(OCCCN2CCCCCC2)cc1.O=C(O)C(=O)O | -19.3%
39 | CCOC(=O)N1CCC(N2C(=O)c3ccccc3C2Nc2ccc3c(c2)OCCO3)CC1 (centres unmarked) | -7.43%
40 | CC(=O)c1ccc(O)c(CSC2=NCCS2)c1 | 19.8%
41 | CS(=O)(=O)N1CCN(C(=O)c2csc3ccccc23)CC1 | 2.35%
42 | CCn1c(C)[n+](CCOC(C)=O)c2cc(Cl)c(Cl)cc21.[I-] | -8.87%
43 | O=C1CC(N2CCSCC2)C(=O)N1c1cccc(Br)c1 (centres unmarked) | -3.54%
44 | CC(C)(C)C1CCC(=NNC(=O)c2cc3c(s2)CCCC3)CC1 (centres unmarked) | 20.1%
45 | O=C(N/N=C/c1cc([N+](=O)[O-])ccc1Cl)c1cc(-c2ccccc2)nc2ccccc12 | 7.64%
46 | Cc1ccc(C(=O)CN(C(=O)c2ccc(Cl)cc2)N2C(=O)CCC2=O)cc1 | -50.7%
47 | O=C(CSc1nnc2n(C3CCCC3)c(=O)c3ccccc3n12)N1CCCCCC1 | -51.1%
48 | O=C(CCN1CCOCC1)NCC(=O)Nc1ccc(Br)cc1C(=O)c1ccccc1 | -49.5%

Row | SMILES | hERG current change (%, negative = inhibition) at 10uM
49 | CCOC(=O)N1CCN(C(=O)c2ccccc2CCc2ccccc2)CC1 | -59.1%
50 | COc1ccc(CCNC(=O)c2coc3ccccc3c2=O)cc1OC | -4.09%
51 | COc1cccc(-c2cc(C(F)(F)F)n3nc(C(=O)N4CCCCC4c4cccnc4)cc3n2)c1 (centres unmarked) | -23.1%
52 | CC(=O)c1ccc(N2CCN(C(=O)c3cc(-c4ccc5c(c4)OCO5)nc4ccccc34)CC2)cc1 | 2.88%
53 | O=C(CN1CCN(C(=O)c2ccco2)CC1)Nc1ccc(Cl)c(C(F)(F)F)c1 | -67.1%
54 | Cc1ccc(C)c2[nH]c(=O)c(CN(Cc3ccco3)C(=O)Nc3ccccc3)cc12 | 1.89%
55 | O=C(CN1C(=O)S/C(=C\c2cccs2)C1=O)Nc1ccc(O)cc1C(=O)O | 8.88%
56 | CCOC(=O)C1CCCNC1=O (centres unmarked) | 14.8%
57 | Cc1ccccc1OS(=O)(=O)c1cn(C)c(=O)n(C)c1=O | 11.4%
58 | NC(=O)c1ccc(SCC(=O)OCC(=O)NCC2CCCCC2)c([N+](=O)[O-])c1 | -5.21%
59 | Cc1ccc(CNC(=O)C23CN(Cc4ccccc4)CC2C(c2cccc([N+](=O)[O-])c2)=NO3)cc1 (centres unmarked) | -0.125%
60 | C=C1C(=O)[C@@]23[C@H](O)C[C@@H]4C(C)(C)CC[C@H](O)[C@@]4(C)[C@@H]2CC[C@@H]1[C@H]3O | -9.9%
61 | CS(=O)(=O)Nc1ccc(C2=NN(S(C)(=O)=O)C(c3ccc4nccnc4c3)C2)cc1 (centres unmarked) | -32.8%
62 | O=C1C(Cl)=C(Nc2cccc(O)c2)C(=O)N1Cc1ccccc1 | -62.4%
63 | O=S(=O)(/N=C(/Nc1cccc2ccccc12)c1ccc(F)cc1)c1ccccc1 | -42.8%
64 | O=C(Nc1ccc(S(=O)(=O)Nc2ncccn2)cc1)c1ccccc1NS(=O)(=O)c1ccc(F)cc1 | 9.91%
65 | CN(Cc1ccccc1)C(=O)c1cc(S(=O)(=O)N2CCOCC2)cn1C | -7.13%
66 | CCCCc1nc(N2CCN(C(=O)c3ccco3)CC2)c(C#N)c2c1CCCC2 | -5.71%
67 | O=C1NCC(O)=C1C=NC12CC3CC(CC(C3)C1)C2 [4246017] | 12.6%
68 | COc1ccc(C(=O)NCc2nnc(SCC(=O)c3ccccc3)n2C)cc1OC | -18.2%
69 | COC(=O)c1[nH]c2ccccc2c1Sc1ccccc1 | 11.9%
70 | COC(=O)c1cc2ccsc2n1CC(=O)NCC1CCCO1 (centres unmarked) | 10.6%
71 | CCCCCn1c(=NC(=O)c2cccnc2)c(C#N)cc2c(=O)n3cccc(C)c3nc21 | -54.8%
72 | Cc1ccc(OCc2cc(C(=O)NCC3COCCO3)no2)cc1C (centres unmarked) | -10%

Row | SMILES | hERG current change (%, negative = inhibition) at 10uM
73 | OCC[C@H]1C[C@H](O)[C@@H](O)[C@]2(CCCc3ccccc3O2)O1 | 0.151%
74 | O=C(NC1CCCCCC1)C1CC(=O)N(Cc2ccccc2)C1 (centres unmarked) | 5.17%
75 | Cc1cc(C(=O)N/N=C/C=C/c2ccc([N+](=O)[O-])cc2)n[nH]1 | -53%
76 | O=C(CCCN1CCC(n2c(=O)[nH]c3ccccc32)CC1)c1ccc(F)cc1 | -73%
77 | O=C(NC1CC1)c1cc(-c2ccccn2)nc2ccccc12 | -29.5%
78 | COc1ccc(/C=C/C(=O)NC(=S)N2C[C@H]3C[C@H](C2)c2cccc(=O)n2C3)cc1 | -18.2%
79 | N#Cc1c(N)c(C(=O)c2ccc(Cl)cc2)n2c1CCC2 | 5.5%
80 | COc1cccc(NC(=O)NNS(=O)(=O)c2ccc(OC)cc2OC)c1 | -3%
81 | COC(=O)c1cc(C(=O)CC(C)C)c[nH]1 | 16.7%
82 | Clc1ccc(CN=C2Nc3ccccc3CS2)cc1 | 14.9%
83 | Cc1ccsc1C(=O)N1CCC(CO)(Cc2ccccc2)CC1 | 17.6%
84 | CC1CC(C)CN(c2ccc(-n3cnnn3)cc2[N+](=O)[O-])C1 (centres unmarked) | -18.4%
85 | Cc1cc(C(=O)NNC(=O)c2cccs2)c(C)o1 | 7.06%
86 | Cc1ccccc1S(=O)(=O)Cc1ccc(C(=O)NCCCN2CCCC(C)C2)o1 (centres unmarked) | -21.1%
87 | O=C(NCCCn1ccnc1)C(=O)NCC(c1ccco1)N1CCN(c2ccccc2)CC1 (centres unmarked) | 1.01%
88 | CCOC(=O)c1sc(N)c(C#N)c1CSc1nnc(C2CCCCC2)n1N | -1.65%
89 | CCc1ccc(NC(=O)CC2C(=O)N(c3ccc(C)cc3)C(=O)N2CCc2ccncc2)cc1 (centres unmarked) | -55.8%
90 | CN(CCC#N)C(=O)COC(=O)c1ccc2c(=O)n3c(nc2c1)CCC3 | 35%
91 | O=C(c1ccc(Cl)cc1)C1CCN(C(=O)NC2CCCCC2)CC1 | -6.29%
92 | c1csc(-c2nnc(N3CCOCC3)c3ccccc23)c1 | -32.1%
93 | O=C(O)c1cc(S(=O)(=O)N2CCCCC2)sc1Cl | 17%
94 | O=C(Nc1cccnc1)c1cc(-c2ccc(Br)cc2)nc2ccccc12 | -2.53%
95 | OCCNc1nc(Nc2ccc(Cl)cc2)nc(N2CCCC2)n1 | -15.1%
